Here are results for 13 compounds from PubChem BioAssay (NCATS).

The target in assay [1] is Thyrotropin receptor (Homo sapiens) (UniProt P16473). The assay is described as follows: qHTS Assay for Antagonists of the Thyroid Stimulating Hormone Receptor (AID 488980). Note: series mostly up to about 58 µM; 0% is about no effect. In outline: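 Inhibition of cAMP raised by EC80 TSH (4 nM final) was read by HTRF, with lysate cAMP competing against cAMP-d2 for cryptate antibody after 30 min at room temperature. The cells were transfected HEK293 held in phosphodiesterase inhibitor RO 20-1724 at 70 uM.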
Sequence of Thyrotropin receptor (Homo sapiens) (P16473 whole entry, looked up): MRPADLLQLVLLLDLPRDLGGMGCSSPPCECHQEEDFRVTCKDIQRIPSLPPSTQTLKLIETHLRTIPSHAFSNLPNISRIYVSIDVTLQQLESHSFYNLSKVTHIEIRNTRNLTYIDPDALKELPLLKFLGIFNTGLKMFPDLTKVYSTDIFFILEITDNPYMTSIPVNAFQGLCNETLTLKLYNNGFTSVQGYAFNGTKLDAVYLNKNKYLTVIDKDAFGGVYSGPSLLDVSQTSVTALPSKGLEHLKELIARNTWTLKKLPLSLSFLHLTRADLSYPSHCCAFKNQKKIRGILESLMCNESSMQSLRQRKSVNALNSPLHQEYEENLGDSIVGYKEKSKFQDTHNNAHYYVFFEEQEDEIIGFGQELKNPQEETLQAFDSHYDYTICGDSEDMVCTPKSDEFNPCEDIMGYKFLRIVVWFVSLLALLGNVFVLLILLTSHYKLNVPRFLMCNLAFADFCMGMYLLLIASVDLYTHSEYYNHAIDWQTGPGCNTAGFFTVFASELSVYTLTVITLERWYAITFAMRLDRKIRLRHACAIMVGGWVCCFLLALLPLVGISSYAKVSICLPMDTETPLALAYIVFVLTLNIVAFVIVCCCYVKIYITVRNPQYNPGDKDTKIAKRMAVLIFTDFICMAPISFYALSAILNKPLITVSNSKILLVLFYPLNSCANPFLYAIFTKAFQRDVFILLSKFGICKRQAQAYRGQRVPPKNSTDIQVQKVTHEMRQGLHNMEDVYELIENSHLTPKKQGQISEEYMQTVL

The target in assay [2] is D(1A) dopamine receptor (Homo sapiens) (UniProt P21728). The assay is described as follows: HTS Assay for Allosteric Agonists of the Human D1 Dopamine Receptor: Primary Screen for Agonists (AID 488981). Note: 0% is about no effect. An outline of the steps: (§1)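 Tetracycline-induced HEK293 Trex D1 cells with forced coupling to calcium, loaded with no-wash calcium dye; kinetic fluorescence read 180 s after compound addition for agonism, then a further 180 s after an EC20 dopamine challenge for potentiation.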
Sequence of D(1A) dopamine receptor (Homo sapiens) (P21728 whole entry, looked up): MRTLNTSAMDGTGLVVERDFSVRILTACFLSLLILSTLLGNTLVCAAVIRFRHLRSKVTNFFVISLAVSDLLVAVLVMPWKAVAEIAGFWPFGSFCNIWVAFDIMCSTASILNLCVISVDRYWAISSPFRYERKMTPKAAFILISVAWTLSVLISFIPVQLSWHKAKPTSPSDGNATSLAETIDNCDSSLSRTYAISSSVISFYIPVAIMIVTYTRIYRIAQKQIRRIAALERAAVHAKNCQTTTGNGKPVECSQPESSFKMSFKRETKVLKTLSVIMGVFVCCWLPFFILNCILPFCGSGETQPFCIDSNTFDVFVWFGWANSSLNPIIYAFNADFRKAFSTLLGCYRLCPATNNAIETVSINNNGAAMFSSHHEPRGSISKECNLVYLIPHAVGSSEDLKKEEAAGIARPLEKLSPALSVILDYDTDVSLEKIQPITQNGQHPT

For assay [3] the target is unchanged. The assay is described as follows: HTS Assay for Allosteric Agonists of the Human D1 Dopamine Receptor: Primary Screen for Antagonists (AID 488983).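 Note: calcium flux response to an EC80 dopamine challenge measured with no-wash dye; nearly all actives have a fitted effect of over 65% in size.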 Note: potency is the fitted concentration of half-maximal effect. An outline of the steps: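 Tetracycline-induced HEK293 T-REx D1 line, force-coupled to calcium flux, read with no-wash calcium dye. Compound added after 10 s baseline, read 180 s for agonism, then EC80 dopamine added and read a further 180 s.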

The nature of assay [4]: Validation screen for small molecules that induce genotoxicity in human embryonic kidney (HEK293T) cells expressing luciferase-tagged ELG1 (AID 493106). Note: 0% is about no effect. An outline of the steps:
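HEK293T cells expressing luciferase-tagged ELG1, 2,000 cells/well, exposed to compound 16 hr at 37 °C, 5% CO2. Luciferase read after ONE-Glo, 30 min at room temperature; increased signal indicates genetic stress.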

Assay [5] can be described thus: Nrf2 qHTS screen for inhibitors: Validation (AID 493153; active = well fitted inhibition curve with a large enough effect in the main read-out, with a control signal flat, not every such curve was filed as active). The settings on record: Potency: luciferase luminescence; viability change: measured here: cytotoxicity max response. An outline of the steps: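 A549 cells carrying ARE-firefly luciferase reporter, 5000 cells/well in 5% FBS OPTI-MEM, treated with compound over a concentration series for 18-24 h at 37 C. Luciferase luminescence gave Nrf2 activity; CellTiter-Fluor fluorescence gave viability.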
For orientation: Quantitative high-throughput screening tests each substance at several concentrations.

Assay [6] deals with ATPase family AAA domain-containing protein 5 (Homo sapiens) (UniProt Q96QE3). Description: Validation screen for small molecules that inhibit ELG1-dependent DNA repair in human embryonic kidney (HEK293T) cells expressing luciferase-tagged ELG1 (AID 493107). Note: nearly all actives have a fitted effect of over 70% in size. Note: potency is the fitted concentration of half-maximal effect. An outline of the steps: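 HEK293T cells expressing luciferase-tagged ELG1, 2,000 per well, treated with 5-fluorouridine plus compound for 16 h at 37 C. ONE-Glo luminescence after 30 min at room temperature reports ELG1 reporter level.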
Sequence of ATPase family AAA domain-containing protein 5 (Homo sapiens) (Q96QE3 whole entry, looked up, the tested form may be a part): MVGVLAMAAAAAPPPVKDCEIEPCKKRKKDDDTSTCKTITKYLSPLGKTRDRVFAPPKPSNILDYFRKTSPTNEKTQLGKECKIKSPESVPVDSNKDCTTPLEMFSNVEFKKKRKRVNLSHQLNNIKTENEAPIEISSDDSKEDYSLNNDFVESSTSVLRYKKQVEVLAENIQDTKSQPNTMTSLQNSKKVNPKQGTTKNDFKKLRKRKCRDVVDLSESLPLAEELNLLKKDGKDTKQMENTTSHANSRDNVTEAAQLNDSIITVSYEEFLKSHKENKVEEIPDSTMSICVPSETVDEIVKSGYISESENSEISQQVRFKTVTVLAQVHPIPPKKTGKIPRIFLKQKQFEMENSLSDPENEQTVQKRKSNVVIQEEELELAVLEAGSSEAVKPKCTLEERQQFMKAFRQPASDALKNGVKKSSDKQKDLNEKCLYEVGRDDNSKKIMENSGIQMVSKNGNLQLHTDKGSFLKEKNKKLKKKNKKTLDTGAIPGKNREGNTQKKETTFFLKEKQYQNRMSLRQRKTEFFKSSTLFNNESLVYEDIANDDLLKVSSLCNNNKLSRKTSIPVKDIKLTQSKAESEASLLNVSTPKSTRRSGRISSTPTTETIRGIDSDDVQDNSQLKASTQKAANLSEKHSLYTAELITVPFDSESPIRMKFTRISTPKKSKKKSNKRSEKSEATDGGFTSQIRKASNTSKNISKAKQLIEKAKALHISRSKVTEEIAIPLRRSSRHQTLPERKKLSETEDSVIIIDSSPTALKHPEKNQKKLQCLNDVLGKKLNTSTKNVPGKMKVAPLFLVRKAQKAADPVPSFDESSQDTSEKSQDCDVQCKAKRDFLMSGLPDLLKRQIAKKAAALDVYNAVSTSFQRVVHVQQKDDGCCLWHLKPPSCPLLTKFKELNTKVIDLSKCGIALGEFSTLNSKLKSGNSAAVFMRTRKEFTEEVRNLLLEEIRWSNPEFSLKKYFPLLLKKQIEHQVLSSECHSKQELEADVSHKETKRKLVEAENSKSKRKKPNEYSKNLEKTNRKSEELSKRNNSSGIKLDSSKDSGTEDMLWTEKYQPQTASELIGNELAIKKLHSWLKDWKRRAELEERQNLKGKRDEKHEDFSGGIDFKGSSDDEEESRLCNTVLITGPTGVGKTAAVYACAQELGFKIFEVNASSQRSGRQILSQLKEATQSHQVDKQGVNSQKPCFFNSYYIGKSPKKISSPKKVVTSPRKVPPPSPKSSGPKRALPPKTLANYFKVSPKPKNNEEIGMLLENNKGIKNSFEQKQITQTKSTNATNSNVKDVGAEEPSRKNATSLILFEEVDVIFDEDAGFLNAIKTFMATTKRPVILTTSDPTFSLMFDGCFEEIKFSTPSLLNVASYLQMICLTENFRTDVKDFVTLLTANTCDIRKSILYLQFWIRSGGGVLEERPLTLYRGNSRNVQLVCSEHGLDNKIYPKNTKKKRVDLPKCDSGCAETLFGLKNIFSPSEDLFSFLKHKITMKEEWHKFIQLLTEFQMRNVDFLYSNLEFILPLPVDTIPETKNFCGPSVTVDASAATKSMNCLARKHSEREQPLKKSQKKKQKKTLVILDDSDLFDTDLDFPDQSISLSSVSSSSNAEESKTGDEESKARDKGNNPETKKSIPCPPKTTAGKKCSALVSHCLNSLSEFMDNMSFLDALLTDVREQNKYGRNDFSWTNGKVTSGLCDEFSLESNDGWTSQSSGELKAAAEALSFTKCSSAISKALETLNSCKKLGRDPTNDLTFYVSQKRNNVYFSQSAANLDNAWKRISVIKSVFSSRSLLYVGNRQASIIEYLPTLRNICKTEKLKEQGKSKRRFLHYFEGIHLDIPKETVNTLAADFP

Assay [7] addresses Thyrotropin-releasing hormone receptor (Homo sapiens) (UniProt P34981). The assay is described as follows: qHTS for Small Molecule Agonists and Allosteric Enhancers of Human TRH Receptor: Validation Screen for Agonists (AID 493127;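 active = calcium activation more than 3 SD above the typical response in the agonist read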; note: 0% is about no effect). The settings on record: TRH receptor agonist cell assay; at 2 µM; stronger effect = higher value. An outline of the steps:
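TRHR cells loaded with fluo-8 calcium dye; FDSS kinetic fluorescence (Ex 480/Em 530) read at 1 s/cycle after 23 nL compound addition. Agonist-mode calcium response recorded before the 10 nM TRH (EC20) addition.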

The target of assay [8] is D(1A) dopamine receptor (Homo sapiens) (UniProt P21728). Description: HTS Assay for Allosteric Agonists of the Human D1 Dopamine Receptor: Primary Screen for Potentiators (AID 488982). Note: 0% is about no effect. An outline of the steps:
as §1

SMILES strings stand for the structures. “And” between values parts separate entries of the source, which are not always exact repeats. Equal values may be shown once. Inconclusive results are not listed. The source made the active and inactive calls. Unless noted, calls come from the whole dose curve; as a rule, active = well fitted curve in the direction sought with a large enough effect; inconclusive = small, poorly fitted or top-dose-only effect, or another doubt; inactive = no such curve, though single readings can be large; an effect the other way counts as inactive or inconclusive.

Sequence of Thyrotropin-releasing hormone receptor (Homo sapiens) (P34981 whole entry, looked up): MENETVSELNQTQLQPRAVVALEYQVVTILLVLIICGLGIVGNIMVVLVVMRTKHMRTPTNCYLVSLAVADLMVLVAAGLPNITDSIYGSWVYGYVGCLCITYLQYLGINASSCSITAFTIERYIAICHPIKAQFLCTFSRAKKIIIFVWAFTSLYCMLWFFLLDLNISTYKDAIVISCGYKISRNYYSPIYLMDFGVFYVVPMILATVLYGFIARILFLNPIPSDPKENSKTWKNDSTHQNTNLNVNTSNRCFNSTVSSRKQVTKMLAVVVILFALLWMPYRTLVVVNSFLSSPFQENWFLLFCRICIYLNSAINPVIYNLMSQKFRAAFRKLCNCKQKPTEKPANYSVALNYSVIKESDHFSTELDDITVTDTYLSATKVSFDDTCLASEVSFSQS

As to `Cc1ccc2c(c1)C(N1CCN(C)CC1)=Nc1cccnc1N2`, the compound was called inactive in assay [1]. Also, the Potency entry in assay [2], in assay [4] and in assay [5] was “inactive” in each case. The Potency in assay [3] is 4470 nM (active). Further, the viability change in assay [5] was 3.55%.

Take `S=C(S)N1CCCC1`: the call in assay [1] was inactive. Besides, the Potency result in assay [3], in assay [6] and in assay [5] was “inactive” in each case. The activation in assay [7] is -0.188% (inactive). For the same compound, in assay [5], the viability change is -3.57%.

Take `C=CCN1CCc2c(cc(O)c(O)c2Cl)C(c2ccccc2)C1` (configuration not stated): in assay [1], the compound was called inactive. For the same compound, the Potency entry in assay [8], in assay [4], in assay [6] and in assay [5] was “inactive” each time. Besides, in assay [7], the activation is -5.75% (inactive). Further, the viability change in assay [5] was -2.43%.

Turning to `COc1ccc(CCn2nnnc2C2(c3ccc(C)cc3)CC2)cc1`, the Potency result in assay [2], in assay [8], in assay [3], in assay [4], in assay [6] and in assay [5] was “inactive” in each case. Also, the viability change in assay [5] came to 2.86%.

On to `N[C@H](C(=O)O)c1cc(O)cc(O)c1`, for which, in assay [1], the call was inactive. The Potency entry in assay [8], in assay [4], in assay [6] and in assay [5] was “inactive” in each case. For the same compound, in assay [7], the activation was 0.0625% (inactive). In assay [5], the viability change came out at 13.1%.

Consider `O=C(O)C1=CCCNC1`, for which the call in assay [1] was inactive. Also, the Potency entry in assay [3], in assay [4], in assay [6] and in assay [5] was “inactive” each time. Besides, the activation in assay [7] is 0.875% (inactive). For the same compound, in assay [5], the viability change was 5.73%.

For `CN(C)CCC(c1ccc(Br)cc1)c1ccccn1` (configuration not stated), the Potency entry in assay [2], in assay [8], in assay [3], in assay [4], in assay [6] and in assay [5] was “inactive” in each case. Also, the viability change in assay [5] was 3.82%.

In the case of `COc1cc(C(O)C(=O)O)ccc1O` (configuration not stated), in assay [1], the compound was classed as inactive. Besides, the Potency result in assay [8], in assay [4], in assay [6] and in assay [5] was “inactive” each time. Further, the viability change in assay [5] came out at 10.2%.

Turning to `CN(C)CCCc1cc(C(=O)Nc2ccc(-c3ccncc3)cc2)ccc1O`, the Potency entry in assay [2], in assay [8], in assay [3], in assay [4] and in assay [6] was “inactive” in each case.

In the case of `O=C1Nc2ccc(I)cc2/C1=C/c1cc(Br)c(O)c(Br)c1`, in assay [1], the call was inactive. The Potency entry in assay [8], in assay [4] and in assay [6] was “inactive” in each case. In assay [7], the activation was 8.19% (inactive).

In the case of `COc1ccc(-c2cc3ncc(C)n3c(Nc3ncccc3C(N)=O)n2)cc1OC`, the Potency result in assay [2], in assay [8], in assay [3] and in assay [4] was “inactive” throughout. Besides, the Potency in assay [6] is 1030 nM (active).

In the case of `Cc1ccc([N+](=O)[O-])cc1S(=O)(=O)N(C)C`, the compound was called inactive in assay [1]. Besides, the Potency result in assay [3], in assay [4], in assay [6] and in assay [5] was “inactive” throughout. Also, the activation in assay [7] is 1.19% (inactive) and 0.125% (inactive). Besides, the viability change in assay [5] is 3.59%.

On to `NC1(C(=O)O)CC1`, for which the call in assay [1] was inactive. For the same compound, the Potency result in assay [8], in assay [3], in assay [4], in assay [6] and in assay [5] was “inactive” in each case. The viability change in assay [5] stood at 4.01%.
